# Assay outcomes as filed in PubChem BioAssay.
# Most compounds without a hit are left out; they make up all but 2.6% or so of the library.
# FID counter: fluorescent intercalator displacement, NS3 helicase counter-screen. actives 0.17% (n = 290,000). inhibition, % at 7.9 µM. DNA fluorescent intercalator displacement, fluorescence; in the data active means inhibition above about 37%;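 further: 0% = vehicle and 100% = reference compound; higher means more ethidium bromide displaced from hairpin DNA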
# GPR7 antag: human neuropeptides B/W receptor 1 antagonism; P48145; GPR7-expressing cells, fluorescence antagonist assay; inhibition, % at 4.4 µM; actives 1.1% (n = 290,000); in the data active means inhibition above about 16%, passing the limit was not always enough;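 further: cells stimulated with the agonist NPW; 0% = agonist with vehicle and 100% = vehicle without agonist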
# Target sequence (P48145 whole entry, looked up): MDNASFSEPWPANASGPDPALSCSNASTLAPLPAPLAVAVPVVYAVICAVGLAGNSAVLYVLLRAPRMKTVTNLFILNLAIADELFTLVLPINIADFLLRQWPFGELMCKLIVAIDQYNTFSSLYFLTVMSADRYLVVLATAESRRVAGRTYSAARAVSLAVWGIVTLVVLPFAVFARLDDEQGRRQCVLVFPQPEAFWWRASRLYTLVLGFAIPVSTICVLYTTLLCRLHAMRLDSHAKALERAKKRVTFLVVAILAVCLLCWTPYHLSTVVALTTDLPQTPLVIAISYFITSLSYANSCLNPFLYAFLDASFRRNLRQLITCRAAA
# BaF3 parental: reduces parental Ba/F3 cell viability, JAK2V617F counter-screen; CellTiter-Glo ATP luminescence; inhibition, % at 5.6 µM; actives 1.1% (n = 220,000); AID 1486;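 active means inhibition above a per-campaign cutoff, the mean inhibition of all tested compounds plus 3 SD, cut at about 27% in these data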;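 further: 0% = DMSO wells and 100% = JAK Inhibitor I control wells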
# IEC-6 tox: IEC-6 cytotoxicity, counter-screen for KLF5 inhibitors. luminescence viability. inhibition, % at 5 µM. actives 0.78% (n = 290,000); in the data active means inhibition above about 22%;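 further: 0% = plate median of test compound wells and 100% = cytotoxic reference compound wells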
# Ba/F3 V617F tox: reduce viability of Ba/F3 cells dependent on JAK2V617F; actives 1.1% (n = 220,000); AID 1446; Ba/F3 EpoR-JAK2V617F viability, ATP luminescence; inhibition, % at 5.6 µM;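 active means inhibition above the campaign mean plus 3 SD over all tested compounds, cut at about 24% in these data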;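 further: cytokine-independent growth of Ba/F3 cells driven by EpoR plus mutant JAK2; 0% = DMSO-treated cells and 100% = JAK inhibitor I control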
# KLF5 inh: kruppel-like factor 5 inhibition | inhibition, % at 5 µM | AID 1700 | actives 0.23% (n = 290,000) | DLD-1 KLF5 promoter-luciferase reporter, luminescence;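 active means inhibition above a per-plate limit of that plate's mean compound inhibition plus 3 SD, cut at about 60% in these data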;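 further: 0% = DMSO wells and 100% = LY294002 at 200 µM; higher means less KLF5 promoter-driven luciferase light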
# * hit, by the source's call; . = not tested or not shown.
SMILES,FID counter,GPR7 antag,BaF3 parental,IEC-6 tox,Ba/F3 V617F tox,KLF5 inh
O=C(Nc1nccs1)c1cn(-c2ccccc2)nc1-c1ccccc1,-4,19*,5,4,6,-21
Cc1cc(C)nc(NC(=O)c2ccc(COc3ccccc3Cl)cc2)c1,-9,-27,71*,19,62*,28
CCOC(=O)C1=C(O)C(=O)NC(c2ccccc2)=C(OC2CCCCC2)C1,-9,-3,5,-3,-3,-7
O=C(NCCCCNC(=O)c1ccc(Cl)s1)c1ccc(Cl)s1,1,1,0,-1,-4,-28
COC(=O)c1[nH]c2ccc(F)cc2c1NS(=O)(=O)c1ccc(OC)cc1OC,12,4,13,1,-4,-14
O=C(/C=C/c1cccs1)NC(=S)NNC(=O)c1ccccc1O,-14,-8,54*,-4,94*,2
Cc1cccc(CN2C(=O)CSc3ccc(C(=O)NC4CC4)cc32)c1,-27,5,.,16,.,-4
Cc1sc2ncnc(NCC(C)(C)N3CCOCC3)c2c1C,-13,-8,37*,5,21,-8
O=c1[nH]cnc2c1ncn2[C@@H]1C[C@@H](O)[C@H](CO)O1,-6,1,.,-4,.,-26
CCC(C)(C)c1ccc(OCCCC[n+]2ccccc2)c(C(C)(C)CC)c1,27,1,85*,6,100*,13
CCCNC(=O)Cn1cnc2sc(C(=O)N3CCN(Cc4ccc5c(c4)OCO5)CC3)c(C)c2c1=O,-9,-8,-1,5,-2,-20
COc1ccc(-n2c(-c3ccc(Br)cc3)c[n+]3c2SC(C)C3)cc1 (configuration not stated),11,6,67*,5,76*,-25
COc1ccc(Cn2nnnc2C(c2ccc3ncccc3c2)N2CCN(C3CCCCC3)CC2)cc1 (configuration not stated),25,4,9,0,1,-15
CCOC(=O)/C=C(\C)Sc1cc(O)c2ccccc2c1O,-3,-13,0,34*,0,-11
CCN1CCN(Cc2ccc(NC(=O)c3cc(NC(=O)c4cc(C)on4)cc(OC)c3)cc2C(F)(F)F)CC1,42*,18,.,-2,.,-12
COc1ccc(Nc2c(-c3ccco3)nc3ccc(C)cn23)cc1,-9,-3,0,5,-1,-6
CCCCCCCC[n+]1c(C)n(-c2ccccc2)c2ccc(NC(C)=O)cc21,13,3,74*,9,87*,7
O=C1NC2(CCOc3ccccc32)C(=O)N1CC(=O)N(Cc1ccccc1)C1CCS(=O)(=O)C1 (configuration not stated),-13,0,7,-3,3,-15
CCOC(=O)c1cnc(-n2[nH]c(C)c(Cc3ccccc3)c2=O)[nH]c1=O,-26,17*,1,-4,0,4
Cc1ccccc1NC(=O)CN1C(=O)C2C3CC(C(Br)C3Br)C2C1=O (configuration not stated),-1,-5,8,-2,-3,4
CCc1ccc(N2CC(O)(c3cccs3)[N+]3=C2SCCC3)cc1 (configuration not stated),19,3,57*,-2,52*,-15
COCCNC(=O)CN(c1cc(C(F)(F)F)ccc1Cl)S(C)(=O)=O,-1,19*,5,2,7,1
Cc1cc(=O)oc2cc(Oc3ncccn3)ccc12,-3,-6,2,-6,2,-39
CC(=O)NC1=C(N(C)C2CCS(=O)(=O)C2)C(=O)c2ccccc2C1=O (configuration not stated),-3,-6,10,0,1,-43
CCn1c(CN2CCOCC2)nnc1SCC(=O)Nc1ccc(C(C)=O)cc1,-17,-11,.,2,.,-26
SMILES,FID counter,GPR7 antag,BaF3 parental,IEC-6 tox,Ba/F3 V617F tox,KLF5 inh
CCCCNC(=S)Nc1ccc([N+](=O)[O-])cc1,1,23*,6,2,1,-2
Cc1onc(-c2ccccc2Cl)c1C(=O)N(C)C1CCCCC1,-23,-5,62*,2,67*,-1
CCOc1ccc(NCc2cccn2-c2nnc(N3CCC(C(=O)NCCCN4CCCCC4CC)CC3)s2)cc1 (configuration not stated),40*,4,.,6,.,-15
C/C(=C\C(=O)c1ccc(Cl)cc1)Nc1ccc(N2CCOCC2)cc1,1,-5,28*,6,33*,0
Cc1ccc(NC(=O)Cn2cc(C(=O)C3CC3)c3ccccc32)c(C)c1,-5,1,.,-3,.,13
CC1=C(C(=O)N2CCN(c3cc(C)ccc3C)CC2)C2(CCCCC2)OC1=O,0,1,10,-3,-1,-7
O=C(NCCc1ccc(C(F)(F)F)cc1)C1CCC(=O)N(C2CC2)C1 (configuration not stated),-9,-9,.,2,.,-3
O=S(=O)(Nc1nccs1)c1ccc(NCc2cc(Br)cc(Br)c2O)cc1,-10,-11,0,5,-1,-10
CC(NC(=O)c1cc2sccc2n1C)c1ccc2c(c1)OCCO2 (configuration not stated),-6,5,-2,2,-4,-16
CN1/C(=C\C(=O)c2cncc(Br)c2)C(C)(C)c2ccccc21,-8,8,70*,-2,62*,-32
CC[N+]1(CC)CC2=Cc3c(ccc4ccccc34)CC2C1 (configuration not stated),7,-17,61*,0,70*,-18
CN(C)CCc1cc2c(c3c1ccc1ccccc13)OCO2,43*,4,.,15,.,-20
O=C(N/N=C/c1ccccc1)c1ccc(CN2C(=O)c3cccc4cccc2c34)cc1,-18,-7,10,4,0,13
CCCCN(CCCC)CC(O)COc1ccccc1Br (configuration not stated),14,26*,6,4,1,-39
Cc1[nH]n(-c2ccccc2)c(=O)c1N=Nc1ccccc1,-1,-4,7,1,-3,2
CN(C)c1ccc(/C=C(\C#N)c2ccccc2)cc1,-14,0,76*,74*,83*,-17
COc1cc(CCC(=O)Nc2ncc(C)s2)cc(OC)c1OC,-16,0,.,2,.,-5
Cc1ccc(S(=O)(=O)NCc2ccncc2)cc1,-2,-5,47*,8,37*,-7
Fc1ccc(Nc2nc(N3CCOCC3)nc(N3CCOCC3)n2)cc1,-30,-13,.,2,.,-4
CCOC(=O)c1c(CN2CCN(C)CC2)n(C)c2cc(Br)c(OC)cc12,31,19*,8,-1,-1,-41
Cc1cccn2c(=O)c3cc(C(=O)NCC4CCCO4)c(=N)n(CCN4CCOCC4)c3nc12 (configuration not stated),-16,-9,3,2,-3,-47
